# Only a selection was taken, and hits are over-represented in it overall.
# Tg IFNy HTS – T. gondii growth inhibition under IFN-gamma; Toxoplasma gondii growth in IFN-gamma-treated host cells; hits give low values; 69,000 tested, 3.8% active; activity change, negative = inhibition, % (no concentration beside the values); in the data active = activity change below about -70%, passing the limit was not always enough;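 also: host cells are HeLa cells infected with Toxoplasma gondii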
# * marks the source's active call; other numbers are inactive results; i = inactive; ! = not confirmed by another sample.
SMILES,Tg IFNy HTS
CCOC(=O)c1ccc(NC(=O)N2CCC3(CC2)c2cccn2-c2ccc(C)cc2N3CC)cc1,-46
Cc1ncc(-c2ccnc(Nc3ccc(S(C)(=O)=O)cc3)n2)n1C(C)C,-77*
O=C(NCC(CO)Cc1cccs1)c1c(O)cccc1O (centres undefined),5
Cc1ccc(NC(=O)N2CCC(c3nc(C(=O)N4CCCC4)c(C)o3)CC2)cc1,-41
CC(C)CNC(=O)c1nc(-c2ccc(Cl)cc2)n2c1CCCCC2,-100*
CC(C)c1cc(C2CCCN2C(=O)Cn2nc(C(F)(F)F)c3c2CCCC3)on1 (centres undefined),2
Cc1nc(CNC(C)CCc2c[nH]c3ccccc23)cs1 (centres undefined),7
C[C@@H]1CN([C@@H](C)CO)C(=O)Cc2cc(NC(=O)C3CCCCC3)ccc2O[C@@H]1CN(C)Cc1ccc(Cl)c(Cl)c1,-87*
CNc1nc(C2CCN(C(=O)c3c(C(C)C)noc3C)CC2)nc2c1CN(C(C)=O)CC2,15
COc1ccc(C(=O)N(Cc2ccc(Cl)cc2)C2(C(=O)NCc3ccccc3)CCN(C(C)=O)CC2)cc1,114
O=C(Nc1ccccc1)OCCCCCOC(=O)Nc1ccccc1,-18
CCOc1ccc(CN2CCCn3cncc3C2)cc1CO,0
CC(C)N1CCN(C)CC1c1nnc2ccc(C(=O)N3CCCC3)cn12 (centres undefined),-2
COc1ccc(C(=O)N2CCc3c([nH]c4ccccc34)C2c2ccc(SC)cc2)cc1OC (centres undefined),i
Cc1ccc(-c2nc(CN3CCN(Cc4cc(=O)oc5cc(C)ccc45)CC3)c(C)o2)cc1,4
CCOc1ccccc1-c1nc(Cn2ccn3nc(-c4ccccc4OC)cc3c2=O)c(C)o1,i
Cc1cccnc1CCn1cnc(-c2ccccc2)c1-c1cccc2nonc12,-3
NCCOCc1ccc(-c2cc3ccccc3o2)cc1,-24
Cc1oc(-c2ccc(NC(=O)Cc3ccc(Cl)cc3)cc2)nc1Cn1cccn1,-36
Cc1onc(-c2ccccc2)c1CNC(=O)C1CCN(c2nccc(C(F)(F)F)n2)CC1,-66
CC1COC2(CCN(c3ccc(C#N)cc3)CC2)C1 (centres undefined),-90*
COC(=O)c1c(NCc2cccc(OC)c2)c2cccc(Cl)c2[nH]c1=O,-48
COC[C@H](NC(=O)c1cnc(C)s1)C(=O)N[C@@H](COC)C(=O)N[C@@H](Cc1ccccc1)C(=O)C1(C)CO1 (some centres undefined),-77*
CC(C)CC(=O)N1CCC(C)(C(=O)NCc2ccc(F)cc2F)CC1,-13
COc1ccccc1-c1cc(NC(=O)c2nnn(-c3ccc(Cl)cc3)c2C)n(C)n1,-78*
SMILES,Tg IFNy HTS
Cc1ccc(C(C)N2CCN(CC(=O)N3CCCC(c4csnn4)C3)CC2)cc1 (centres undefined),-17
CCN1c2cc(C)ccc2-n2cccc2C12CCN(C(=O)Nc1ccc(OC)c(OC)c1)CC2,-31
CO[C@H]1CN(C)C(=O)c2cc(NC(=O)C3CCCCC3)ccc2OC[C@@H](C)N(Cc2cccnc2)C[C@H]1C,69
COCc1nc2cc(-c3cccc(-n4cccn4)c3)ccc2o1,128
O=C(NC1CC1)[C@H]1C[C@@H]2OCC[C@@H]2N(Cc2cccs2)C1,-2
C=CCn1c(=O)c(C(=O)Nc2ccc3c(c2)OCO3)c(O)c2ccccc21,6
COc1cccc(CC(=O)N2CCC(N(C)C)CC2C(=O)O)c1 (centres undefined),-4
CCCN1C(=O)CCc2cc(NC(=O)c3ccc(C)cc3)ccc21,-47
CNc1ncc(-c2ccc(OC)nc2OC)c(-c2ccc(C)cc2)n1,8
CN1C(=O)c2cc(NC(=O)NCc3ccccc3)ccc2OC[C@H]2O[C@H](CC(=O)NCC3CCCCC3)CC[C@H]21,-47
O=C(CN1C(=O)CCc2cc(Br)ccc21)N1CCN(c2ccc(F)cc2)CC1,101
Cc1nn(-c2ccccc2)nc1C(=O)Nc1ccc2c(c1)OCCO2,7
COc1ccc(OC)c(CNc2nc(-c3nnc(-c4cccc(C)c4)o3)nc3ccccc23)c1,-93*
CCOc1ccc(C(=O)NCCc2csc(-c3ccc(Cl)cc3)n2)cc1OCC,42
CCOc1cc(C(=O)NC(=S)NCc2cccnc2)cc(OCC)c1OCC,-2
COc1ccc(-c2cc(C3CNC3)nc(C)n2)cc1,-77*
O=C(O)c1cccc(CC2CCN(C(=O)Cc3cccnc3)CC2)c1,-51
O=C(Cn1ncc2c(N3CCOCC3)ncnc21)NCc1ccc(C(F)(F)F)cc1,-35
CC1Cc2ccccc2N1C(=O)c1ccc(S(=O)(=O)N(C)C)cc1 (centres undefined),-10
Cc1nc(-c2cccc(F)c2)sc1CCNS(=O)(=O)c1cccs1,31
O=S(=O)(NCc1csc2ccc(Cl)cc12)c1ccccc1,-14
COc1ccc(C)cc1Nc1nc(-c2nnc(-c3ccc(Cl)cc3)o2)nc2ccccc12,89
Fc1ccc(-n2cc(CCCCN3CCC4(CC3)OCc3ccccc34)c3ccccc32)cc1,-76*
Cc1nc(CN2CC3(CCN(c4ccncn4)C3)CC2=O)cs1 (centres undefined),4
CS(=O)(=O)c1cccc(CNc2nc(Nc3ccc4c(c3)CCC(=O)N4)ncc2C(F)(F)F)c1,-68
SMILES,Tg IFNy HTS
O=C(COc1ccccc1)N1CCc2c([nH]c3ccccc23)C1c1ccc(F)cc1 (centres undefined),-64
CC(=O)Nc1ccccc1,-14
CCOC(=O)Nc1ccc2c(c1)NC(=O)CC2c1cc(C(C)C)no1 (centres undefined),-8
CCCn1cc(CCNC(=O)c2cc3ccccc3[nH]2)c2cccnc21,-83*
CC(=O)c1cccc(NC(=S)Nc2ccc(F)cc2)c1,27
Cc1ccc(S(=O)(=O)Nc2ccc(S(=O)(=O)Nc3nc(C)cc(C)n3)cc2)cc1,48
O=C(NC1CCN(CCCCC2(C(=O)NCC(F)(F)F)c3ccccc3-c3ccccc32)CC1)c1ccccc1-c1ccc(C(F)(F)F)cc1,-74*
COC[C@@H]1CCC[C@]12CN(S(=O)(=O)c1cn(C)cn1)CCO2,-2
CC(C)(C)CN1CCNC(=O)C1CC(=O)NCc1cccc(OC(F)(F)F)c1 (centres undefined),10
CO[C@@H]1CN(C)C(=O)c2cc(NC(=O)Nc3ccccc3F)ccc2OC[C@@H](C)N(C(=O)c2cnccn2)C[C@H]1C,44
CCOc1ccc(-n2c(C3CCCN(C)C3)n[nH]c2=O)cc1 (centres undefined),72
COc1ccc(NC(=O)c2ccc(-c3ccc(-c4noc(C)n4)cc3C)cc2)cc1N1CCN(C)CC1,-72*!
C=CCn1c(-c2c(-c3ccccc3)ncn2CCc2cnc[nH]2)nc2ccccc21,-3
CCn1ncc(-c2ccc(OC)cc2C)c1C(=O)OC,1
CC(C)CCNC(=O)c1cncc(NS(=O)(=O)c2ccc(Cl)cc2)c1,-36
CC[C@H]1CN2CCc3cc(OC)c(OC)cc3C2C[C@@H]1CC1NCCc2cc(OC)c(OC)cc21 (some centres undefined),-79*
C[C@H]1CN([C@@H](C)CO)C(=O)CCCn2nncc2CO[C@H]1CN(C)Cc1cccc(C(F)(F)F)c1,-106*
CCCC(=O)N1CCc2c(CNS(C)(=O)=O)cncc2C1,17
COc1ccc2cc(C3CN(Cc4c(C)[nH]c(=O)[nH]c4=O)CCO3)ccc2c1 (centres undefined),-8
COC(=O)Cn1cc(CN2CCCC2c2cc(C(C)C)no2)c2cc(OC)ccc21 (centres undefined),1
COc1ccc2c(c1)NC1(CCN(C(=O)COc3cccc(C)c3)CC1)c1cccn1-2,-129*

# Bioassay records from PubChem BioAssay.
